# Reference: PubChem BioAssay AID2113 (National Center for Advancing Translational Sciences (NCATS), 2009)
# Inconclusive results are not listed. Unmarked numbers belong to inactive results. Active and inactive are the calls of the source. The call rests on the fitted dose curve; in most records, active means well fitted curve in either direction with a large enough effect; inconclusive means small, poorly fitted or top-dose-only effect; inactive means no such curve, though single readings can be large or run the other way.
# Target: Lysosomal alpha-glucosidase (Homo sapiens) (UniProt P10253)
# Assay: Confirmation of Inhibitors and Activators of Human alpha-Glucosidase From Spleen Homogenate; on activity change, both directions: 0% is about no effect
# Settings: alpha-glucosidase enzyme activity; series mostly up to 60.5 µM; activity change, both directions: at the top concentration
# From the text: NIH Chemical Genomics Center [NCGC]
# NIH Molecular Libraries Probe Production centers Network [MLPCN]
# Assay Submitter (PI): Wei Zheng
# Alpha-glucosidase is responsible for hydrolysis of terminal, non-reducing 1,4-linked alpha-D-glucose residues with release of alpha-D-glucose. It is a lysosomal hydrolase that is required for the degradation of a small percentage (1-3%) of cellular glycogen in human. Deficiency of this enzyme results in glycogen-storage disease type II (GSDII), also referred to as Pompe disease, an autosomal recessive disorder. Structurally normal glycogen is accumulated in lysosomes and cytoplasm in affected patients, primarily in muscle tissues. Excessive glycogen storage within lysosomes may interrupt normal functioning of other organelles and leads to cellular injury. In turn, this leads to enlargement and dysfunction of the entire organ involved (eg, cardiomyopathy and muscle weakness).
# It has reported that the improper folding and trafficking of alpha-glucosidase resultinged from the genetic mutations may account for a significant number of Pomrope patients. […] We optimized this alpha-glucosidase assay in 1536-well plate format for identifying the novel small molecule inhibitors with the structures other than the sugar analogs in order to develop the new pharmacological chaperones. In particular, this assay is directed towards discovering compounds active in a more natural setting, tissue homogenate, that may have been missed by screens of the purified enzyme under more stringent conditions. This assay attempted to confirm hits from the primary screening.
# NCGC Assay Protocol Summary:
# This is a fluorogenic enzyme assay with 4-methylumbelliferyl-alpha-D-glucopyranoside as the substrate and human spleen homogenate containing alpha-glucosidase as the enzyme preparation. Upon hydrolysis of this fluorogenic substrate, the resulting product, 4-methylumbelliferone (which excites at 365 nm and emits at 440 nm) can be detected by a fluorescence plate reader. Data were normalized to the controls for basal activity (without enzyme) and 100% activity (with enzyme). The AC50 values were determined from concentration-response data modeled with the standard Hill equation.
# Assay buffer: 50 mM citric acid (titrated with potassium phosphate to pH 5.0), 0.01% Tween-20 (pH 5.0 is an optimal condition for this enzyme assay)
# 1536-well assay protocol for the alpha-glucosidase from human spleen homogenate:
# (1) Add 2 ul/well spleen homogenate (1 ug)
# (2) Add 23 nL compounds in DMSO solution. The final titration was 0.5 nM to 58 uM.
# (3) Add 2 ul of substrate (1 mM final)
# (4) Incubate at 37 C for 40 min
# (5) Add 2 ul stop solution (1M NaOH and 1M Glycine mixture, pH 10)
# (6) Detect the assay plate in a ViewLux plate reader (PerkinElmer) with Ex=365 nm and Em=440nm.
# Keywords: Alpha-glucosidase, Pompe Disease, pharmacological chaperone, chaperone therapy, high throughput screening, alpha-glucosidase inhibitor, MLSMR, MLSCN, NIH Roadmap, qHTS and NCGC
# Potency means the concentration at half of the fitted maximal effect.
SMILES,"activity change, both directions",Potency
Nc1ccc(S(=O)(=O)N2CCOCC2)cc1,1.95%,
O=C1Cc2cc(S(=O)(=O)N3CCNCC3)ccc2N1,-8.69%,
Cc1sc(-c2cc3ccccc3oc2=O)nc1-c1ccc(Cl)cc1,11%,
COc1cccc2cc(-c3nc4c(s3)CCc3ccccc3-4)c(=O)oc12,5.55%,
OCCNc1nc(-c2cccs2)nc2ccccc12,0.945%,
NN=C1c2cc(S(=O)(=O)NCCO)ccc2-c2ccc(S(=O)(=O)NCCO)cc21,0.552%,
CCNc1sc(C(=O)c2cccs2)c(N)c1-c1nc2ccccc2s1,4.26%,
O=C(Nc1ccccc1)C1CCN(S(=O)(=O)c2ccccc2)CC1,0.601%,
CC(C)(C)OC(=O)NCCCC[C@H](NC(=O)c1[nH]cnc1C(=O)Nc1ccc(CNC(=O)OC(C)(C)C)cc1)C(=O)OC(C)(C)C,-7.24%,
CCCC1(C)Nc2ccccc2-c2nc3ccccc3n21 (stereo not given),19.2% [at 31.5 µM],
CCC1C(=O)NCCN1Cc1nc(-c2ccc(C)s2)oc1C (stereo not given),2.96%,
COc1ccc(/C=C/c2nnc(NC(=O)CSc3ccc(C)cc3)s2)cc1,13%,
COc1cc(=O)[nH]c(=O)n1CC(=O)c1ccccc1,1.27% [at 31.5 µM],
CCCN1CNc2c(c(=O)[nH]c(=S)n2CCc2cccs2)C1,,35.5 µM (active)
Cc1ccc(-n2c3c(c(=O)[nH]c2=S)C(C(F)(F)F)(C(F)(F)F)NC(=O)N3)cc1,0.812% [at 31.5 µM],
Cc1nc(SCC(=O)N2CCN(c3ccccc3)CC2)c2oc3ccccc3c2n1,6.86%,
O=S(=O)(c1cccc(Cl)c1)N1CCOCC1,-1.48%,
CC1OC(OC2C(CO)OC(OC3C(CO)OC(O)C(O)C3O)C(O)C2O)C(O)C(O)C1NC1C=C(CO)C(O)C(O)C1O (stereo not given),-74.5%,
CNC(=S)/N=C(\Nc1ccc(C)cc1)c1ccccc1,3.12% [at 31.5 µM],
Cc1nnc(SCC(=O)Nc2nsc(-c3ccc(C(C)(C)C)cc3)n2)s1,-2.15% [at 31.5 µM],

SMILES,"activity change, both directions",Potency
CCCN1CNc2c(c(=O)[nH]c(=S)n2CCc2c(OC)cccc2OC)C1,7.74%,
COC(=O)CSc1ccc(C#N)c(SCC(=O)OC)c1,4.51% [at 31.5 µM],
CC(N=C(NC#N)Nc1ccncc1)C(C)(C)C (stereo not given),1.36%,
N#Cc1cccc(S(=O)(=O)N2CCOCC2)c1,-2.48%,
Cc1ccc(S(=O)(=O)NC(=O)NN2CCCCCC2)cc1,0.869%,
CSc1ccccc1NC(=O)CN(C)CC(=O)NCc1ccccc1,4.33% [at 31.5 µM],
CCCCn1c(CN2CCN(c3cccc(Cl)c3)CC2)nc2c1c(=O)n(C)c(=O)n2C,-2.65% [at 31.5 µM],
C=CCn1c2ccccc2c2nnc(SCC(=O)NC(C(=O)OC)C(C)C)nc21 (stereo not given),5.38% [at 31.5 µM],
O=C(COC(=O)c1ccccc1Br)NCCc1ccc(F)cc1,1.18% [at 31.5 µM],
CC(=O)c1ccc(S(=O)(=O)N2CCOCC2)cc1,-1.31%,
Cc1cnc(C(=O)Nc2cc(S(=O)(=O)N3CCOCC3)ccc2N2CCN(C)CC2)cn1,-28%,
Cc1cccn2c(=O)c(/C=C(\C#N)C(=O)NC3CCS(=O)(=O)C3)c(N3CCC(C)CC3)nc12 (stereo not given),,11.2 µM (active)
COC(=O)c1ccccc1S(=O)(=O)N1CCOCC1,-14%,
CC(=O)N1CCN(S(=O)(=O)c2ccc3c(c2)CC(=O)N3)CC1,,29.8 µM [inhibitor] (active)
Cn1cnc2c(NCc3ccccc3)nc(NCCO)nc21,-19.8%,
CC(=O)N1CCN(c2ccc(NS(=O)(=O)c3ccc4c(c3)CC(=O)N4)cc2)CC1,-25.7% [at 132 µM],
CCCN1CNc2c(c(=O)[nH]c(=S)n2CCc2ccc(OC)cc2OC)C1,,15.8 µM (active)
O=c1oc2ccc(Br)cc2cc1-c1nc2c(s1)CCc1ccccc1-2,-7.86%,
CCOC(=O)C(CC)(CCC(=O)O)c1csc(Nc2ccc(C)cc2)n1 (stereo not given),15% [at 31.5 µM],
CC(C)Cn1c(SCC(=O)N2CCN(S(=O)(=O)c3ccccc3)CC2)nc2ccccc21,-15.3%,
